The list is not random: actives were taken first. Their share in the collection is about 0.34%.
Vif-APOBEC3F blk – qHTS for Inhibitors of Vif-A3F Interactions: qHTS. 0.2% of 390,000 active. HeLa A3F-eYFP + Vif (tagged APOBEC3F with the HIV-1 protein that degrades it), YFP fluorescence increase. Potency, µM (series often up to 46.1 µM), for inactives: top-dose activity, negative = active; further: % of control where 0% means no effect; nearly all actives have a fitted effect of over 65% in size
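Fluorescence increase (Ex 488/Em 500-530) after overnight compound treatment at 37 deg C flags inhibition of Vif-driven A3F-eYFP loss in stable HeLa A3F-eYFP/Vif cells seeded overnight beforehand.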
Epigenetic reg – Quantitative High-Throughput Screen for Regulators of Epigenetic Control; murine LDR cells, GFP reporter derepression, 30 h; Potency, µM (titrated, usually from 53.9 µM), for inactives: at the highest dose GFP activation, hits mostly activators; 0.2% of 280,000 active; further: % of control where 0% means no effect; nearly all actives have a fitted effect of over 60% in size
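Murine LDR cells carrying a silenced, genomically integrated CMV-driven GFP reporter were exposed to compound for 30 hours at 37 C. After PBS washes, GFP-positive cells (20–120 um objects) were counted by laser-scanning microplate cytometry.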
Vif-APOBEC3G blk – qHTS for Inhibitors of Vif-A3G Interactions: qHTS | 0.076% of 410,000 active | Potency, µM (doses to about 46.1 µM), inactives show at the top dose activity, negative = active, usual class: inhibitors | DNA dC->dU-editing enzyme APOBEC-3G (Homo sapiens), Q9HC16 | HeLa A3G-eYFP + Vif (tagged APOBEC3G with the HIV-1 protein that degrades it), YFP fluorescence, overnight; further: on the % scale 0 is the no-effect control and ±100 the full control effect; nearly all actives have a fitted effect of over 60% in size
Target sequence (Q9HC16 whole entry, looked up): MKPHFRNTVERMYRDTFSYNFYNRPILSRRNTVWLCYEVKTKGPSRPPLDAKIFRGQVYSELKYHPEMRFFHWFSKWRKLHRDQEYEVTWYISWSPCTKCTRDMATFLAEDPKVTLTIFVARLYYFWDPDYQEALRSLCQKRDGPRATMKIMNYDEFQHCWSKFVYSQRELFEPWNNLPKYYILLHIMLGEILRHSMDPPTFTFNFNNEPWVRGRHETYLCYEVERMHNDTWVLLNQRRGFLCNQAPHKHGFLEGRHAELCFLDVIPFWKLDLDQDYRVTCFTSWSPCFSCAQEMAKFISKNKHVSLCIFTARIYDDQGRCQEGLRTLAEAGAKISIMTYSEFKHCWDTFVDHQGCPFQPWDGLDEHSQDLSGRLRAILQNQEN
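HeLa cells stably expressing Vif and C-terminally eYFP-tagged A3G, seeded overnight at 37 deg C, then exposed to compound by pintool overnight at 37 deg C. Rise in yellow fluorescence (Ex 488/Em 500-530, Acumen) marks blocked Vif-driven A3G degradation.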
Numbers without * were called inactive; ? = inconclusive; / = no result shown. The call rests on the fitted dose curve; in most records, active means well fitted curve in the direction sought with a large enough effect; inconclusive means small, poorly fitted or top-dose-only effect, or another doubt; inactive means no such curve, though single readings can be large; an effect the other way counts as inactive or inconclusive. Potency means the concentration at half of the fitted maximal effect.

SMILES	Vif-APOBEC3F blk	Epigenetic reg	Vif-APOBEC3G blk
CCN1/C(=C/c2cc[n+](CCCS(=O)(=O)[O-])c3ccccc23)Sc2ccccc21	?	12.6µM*	?
Cc1csc(NC(=O)CCC(=O)N(CC(=O)NC2CCCC2)Cc2ccccc2)n1	11.2µM*	/	?
O=C(C(=O)N1CC=C(c2ccccc2)CC1)c1c[nH]c2ccccc12	-13.0%	-1.1%	-4.0%
Cn1c(=O)c2c(nc(Oc3ccccc3)n2Cc2c(Cl)cccc2Cl)n(C)c1=O	0.5%	-0.8%	4.9%
N#Cc1c(C(F)(F)F)cc(-c2ccccc2)nc1SCc1nc(N)nc(N2CCOCC2)n1	11.2µM*	6.31µM*	?
Cc1cc2ccccn2c1C(=O)c1cccc([N+](=O)[O-])c1	1.4%	2.4%	1.9%
CCOC(=O)/C=C/c1ccc2c(c1)S(=O)(=O)N(C1CCCC1)[C@H]2CC(=O)OCC	/	/	3.5%
O=C(c1ccccc1)c1c2c(cc3sc4ccccc4[n+]13)-c1cccc3cccc-2c13	?	11.2µM*	6.31µM*
O=C(Nc1ccccc1F)C(=Cc1sc(N2CCOCC2)nc1-c1ccccc1)C(=O)Nc1ccccc1F	?	14.1µM*	?
N#Cc1c(C(F)(F)F)cc(-c2ccc(Cl)c(Cl)c2)nc1SCCN1CCOCC1	?	-0.9%	-11.0%
CCc1ccc(/C=C2\CN(CC)Cc3c2nc2ccccc2c3C(=O)O)cc1	3.9%	15.8µM*	0.8%
COc1ccc(C(=O)Nc2ccc(-c3nc4ncccc4o3)cc2C)cc1Br	-2.5%	0.0%	1.2%
O=C(N/N=C/c1sc(N2CCOCC2)nc1-c1ccccc1)c1ccccc1F	-13.6%	-0.3%	-0.8%
CC1=C(C(=O)OCc2ccc(C)cc2)C(c2cccc(F)c2F)CC(=O)N1 (centres undefined)	3.1%	2.0%	4.9%
O=C(CN1C(=O)c2ccccc2S1(=O)=O)Nc1cc(S(=O)(=O)N2CCOCC2)ccc1N1CCOCC1	/	/	-0.2%
COc1ccc(-c2cnc3c(NC=O)cc(-c4ccccc4)cn23)cc1OC	/	/	1.78µM*
Clc1ccc2c(Cl)cc[n+](CCC3CCCCC3)c2c1	/	/	-5.2%
CN(C)c1ccc(-c2nc(NC3CCNCC3)c3ccccc3n2)cc1	/	2.82µM*	/
Cc1cccc(NS(=O)(=O)c2ccc3[nH]c(=O)ccc3c2)c1C	-16.1%	1.4%	?
CC1CCN(c2ccc3c(c2)S(=O)(=O)c2cccc(C(=O)NCc4ccc(F)cc4)c2C3=O)CC1	?	/	-11.6%
CN1CCC(OC(=O)c2ccc(Cl)cc2Cl)CC1	-5.9%	0.0%	2.7%
COc1ccc(NC(=O)CSC2=Nc3ccccc3C3=NC(CCC(=O)NCCc4ccccc4)C(=O)N23)c(OC)c1 (centres undefined)	2.1%	2.4%	-4.3%
CC[n+]1c(C)sc2cc(C)ccc21	2.0%	-3.6%	0.1%
Cc1cc(C)c2nc(SCC(=O)Nc3ccccc3N3CCOCC3)c(C#N)cc2c1	-5.4%	/	-2.6%
Cc1nc2ccc(NC(=O)c3cc(S(=O)(=O)N(C)c4ccccc4)ccc3Cl)cc2s1	22.4µM*	3.8%	-10.0%
SMILES	Vif-APOBEC3F blk	Epigenetic reg	Vif-APOBEC3G blk
Cc1nc2ccc(NC(=O)c3ccc(Cl)c(S(=O)(=O)N(C)c4ccccc4)c3)cc2s1	?	-1.9%	?
Cn1ncc(Br)c1C(=O)NC(=S)N1CCN(c2ccccn2)CC1	?	1.3%	-1.6%
CCOCCc1nn2c(=O)cc(COC(=O)c3ccccc3Br)nc2s1	-1.0%	2.3%	-1.3%
CC(=O)C1=C(C)NC(SCC(=O)c2ccccc2)=C(C#N)C1c1ccco1 (centres undefined)	/	-2.5%	/
O=C1S/C(=C/c2ccc(N3CCOCC3)o2)C(=O)N1Cc1ccc(F)cc1	?	14.1µM*	?
C/C(=N\NC(=O)C(C)n1nc(C)c([N+](=O)[O-])c1C)c1ccccc1O (centres undefined)	5.62µM*	-1.9%	-1.5%
COc1ccc(CNC(=O)c2cc(-c3cccs3)nc3ccccc23)c(OC)c1	5.4%	-0.2%	-5.0%
CCOc1ccc(/C=C/c2ccnc3ccccc23)cc1OCC	/	/	-20.8%
Cc1ccc2nc(CO)[nH]c2c1	/	/	-0.1%
CC1CC(C)CN(c2oc(-c3ccc(OCc4ccccc4Cl)cc3)nc2C#N)C1 (centres undefined)	/	/	-0.6%
O=C(OCCN1C(=O)c2ccccc2C1=O)c1cc(S(=O)(=O)N2CCOCC2)ccc1Cl	0.9%	-0.9%	1.2%
CCC(Cn1nnc2ccccc2c1=O)NC(=O)Nc1cc(C)cc(C)c1 (centres undefined)	4.1%	-5.0%	-1.0%
COc1ccccc1C(=O)OCC(=O)Nc1ccc(N2CCCCC2)cc1	/	/	0.5%
O=C(NC(=S)N1CCCCCC1)c1ccccc1	-3.6%	/	-1.8%
Cc1ccc(C(C)C)c(OCc2ccc(C(=O)N/N=C/c3ccc(O)c(O)c3)cc2)c1	6.9%	0.0%	-9.4%
COc1ccc(S(=O)(=O)N2CCN(c3nc(-c4cccs4)nc4ccccc34)CC2)cc1OC	/	/	0.7%
Cn1c(=O)c(Nc2ccc(Cl)cc2)c2c3c(cccc31)C(=O)c1ccccc1-2	5.01µM*	?	?
CN1CCC(OC(=O)c2cc3cc(Cl)cc(Cl)c3oc2=O)CC1	4.2%	/	11.2µM*

Screening results deposited in PubChem BioAssay by National Center for Advancing Translational Sciences (NCATS).
